# Test results published in PubChem BioAssay.
# Active and inactive are the calls of the source.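 How the source made its calls: active means luciferase signal above three times the same-plate solvent-only control wells; inactive means the rest.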
# Molecular target: Mitogen-activated protein kinase 7 (Homo sapiens) (UniProt Q13164)
# Experiment: Gal4-ERK5 driven luciferase induction – cell-based, HTS, primary screen (AID 1508626);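 further: luciferase driven by Gal4-ERK5 fusion binding five Gal4 sites before minimal TATA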
# Settings: HeLa Gal4-ERK5 transactivation, 18 h, at 5 µM, active compounds read high
# Chain of Mitogen-activated protein kinase 7 (Homo sapiens) (Q13164 whole entry, looked up, the tested form may be a part): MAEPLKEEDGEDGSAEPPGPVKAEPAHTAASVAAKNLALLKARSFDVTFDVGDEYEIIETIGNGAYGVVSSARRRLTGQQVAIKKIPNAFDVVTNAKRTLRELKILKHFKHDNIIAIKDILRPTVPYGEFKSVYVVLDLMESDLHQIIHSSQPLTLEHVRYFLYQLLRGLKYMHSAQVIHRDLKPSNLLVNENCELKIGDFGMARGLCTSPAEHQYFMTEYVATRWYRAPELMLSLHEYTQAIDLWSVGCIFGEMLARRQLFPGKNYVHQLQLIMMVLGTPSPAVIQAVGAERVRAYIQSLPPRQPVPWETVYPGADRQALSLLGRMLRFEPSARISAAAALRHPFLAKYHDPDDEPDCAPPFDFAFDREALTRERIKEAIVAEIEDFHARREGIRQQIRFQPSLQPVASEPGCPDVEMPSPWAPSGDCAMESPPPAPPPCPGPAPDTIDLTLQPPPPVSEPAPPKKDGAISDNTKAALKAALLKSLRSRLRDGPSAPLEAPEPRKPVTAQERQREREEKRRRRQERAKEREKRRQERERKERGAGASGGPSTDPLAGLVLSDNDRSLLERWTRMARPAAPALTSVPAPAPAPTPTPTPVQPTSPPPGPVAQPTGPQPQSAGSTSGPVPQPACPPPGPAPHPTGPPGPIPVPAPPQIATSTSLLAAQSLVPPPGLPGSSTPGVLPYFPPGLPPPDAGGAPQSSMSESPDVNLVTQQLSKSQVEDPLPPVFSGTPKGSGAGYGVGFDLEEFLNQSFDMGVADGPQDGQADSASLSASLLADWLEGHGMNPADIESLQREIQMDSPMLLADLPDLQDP
row,Compound,luciferase signal
1,COc1c(O)cc2c(c1O)[C@@H]1O[C@H](CO)[C@@H](O)[C@H](O)[C@H]1OC2=O,48 AU (inactive)
2,CCC(=O)NCC[C@@H]1CCc2ccc3c(c21)CCO3,72 AU (inactive)
3,C=C1CC[C@@H]2[C@](C)(CO)[C@H](O)CC[C@@]2(C)[C@@H]1C/C=C1/C(=O)OC[C@H]1O,176 AU (active)
4,C[C@@H]1[C@H](O)[C@@H](C)/C=C/C=C/C=C/C=C/C=C/C=C/C=C/[C@H](O[C@@H]2O[C@H](C)[C@@H](O)[C@H](N)[C@@H]2O)C[C@@H]2O[C@](O)(C[C@@H](O)C[C@@H](O)[C@H](O)CC[C@@H](O)C[C@@H](O)CC(=O)O[C@H]1C)C[C@H](O)[C@H]2C(=O)O,92 AU (inactive)
5,CC(C)(S)[C@@H](N)C(=O)O,48 AU (inactive)
6,O=C(O)C1=CCCNC1,48 AU (inactive)
7,CC1(C)[C@@H](O)CC[C@]2(C)[C@H]3C(=O)C=C4[C@@H]5C[C@@](C)(C(=O)O)CC[C@]5(C)CC[C@@]4(C)[C@]3(C)CC[C@@H]12,56 AU (inactive)
8,CN[C@H](CC(C)C)C(=O)N[C@H]1C(=O)N[C@@H](CC(N)=O)C(=O)N[C@H]2C(=O)N[C@H]3C(=O)N[C@H](C(=O)N[C@H](C(=O)O)c4cc(O)cc(O)c4-c4cc3ccc4O)[C@H](O)c3ccc(c(Cl)c3)Oc3cc2cc(c3O[C@@H]2O[C@H](CO)[C@@H](O)[C@H](O)[C@H]2O[C@H]2C[C@](C)(N)[C@H](O)[C@H](C)O2)Oc2ccc(cc2Cl)[C@H]1O,68 AU (inactive)
